# IP6K1 inhibitor = inhibitors of human IP6K1; IP6K1 kinase, ADP-Glo luminescence, 2 h; active compounds read low; hit rate 0.81% among 140,000; activity change, % (series mostly up to about 58 µM); AID 1645851; in the data active means activity change below about -25%; further: on the % scale 0 is the no-effect control and ±100 the full control effect
# Target sequence (Q92551 whole entry, looked up): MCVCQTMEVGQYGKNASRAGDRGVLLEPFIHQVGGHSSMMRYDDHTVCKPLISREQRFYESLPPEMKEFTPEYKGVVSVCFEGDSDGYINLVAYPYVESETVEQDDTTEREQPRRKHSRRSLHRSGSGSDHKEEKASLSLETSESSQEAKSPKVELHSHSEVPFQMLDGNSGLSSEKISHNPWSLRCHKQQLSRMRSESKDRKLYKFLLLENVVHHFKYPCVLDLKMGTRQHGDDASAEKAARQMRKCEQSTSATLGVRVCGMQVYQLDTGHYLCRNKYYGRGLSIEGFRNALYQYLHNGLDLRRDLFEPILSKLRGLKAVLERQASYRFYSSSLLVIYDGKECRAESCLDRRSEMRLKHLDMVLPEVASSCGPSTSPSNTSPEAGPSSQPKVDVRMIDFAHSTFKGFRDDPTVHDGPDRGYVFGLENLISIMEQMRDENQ
#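 ADP-Glo luminescence measures ADP made by human IP6K1 during a 2 h RT reaction with ATP/IP6 (mix at 1.3 mM/130 uM); top library doses 57.5 and 19.1 uM final.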
# KDM5B inh = blocks human KDM5B histone demethylase activity; Potency, µM (doses to about 57.7 µM), hits mostly inhibitors; AID 1347165; hit rate 2.6% among 220,000; Q9UGL1; KDM5B demethylase, FDH-coupled NADH fluorescence (FDH is formaldehyde dehydrogenase); further: potency means the concentration at half of the fitted maximal effect; 0% is about no effect; nearly all actives have a fitted effect of over 70% in size
#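 Coupled FDH/NAD⁺ fluorescence readout. KDM5BΔAP 200 nM final; compound titration, 10 min RT preincubation; substrate mix 12.5 µM H3K4me3, 25 µM 2-OG, 50 µM Fe(II), 100 µM ascorbate, 0.25 mM NAD⁺, 0.25 U/mL FDH; ΔRFU over 30 min.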
# An asterisk follows results filed as active; i = inactive; ? = inconclusive; nt = no result given. The list is not random: actives were taken first. Their share in the collection is about 2.7%.
SMILES,IP6K1 inhibitor,KDM5B inh
CCCc1ncncc1C(=O)N1CCCC2(CC1)CNC(=O)O2 (configuration not stated),9.9,i
CCN1CCN(CCNC(=O)c2c(C)nn(-c3ccc(F)cc3)c2-n2cccc2)CC1,nt,i
CCc1cccc(N2C(=O)N(CC(=O)NCc3ccc(OC)cc3)c3ccccc3S2(=O)=O)c1,nt,i
COc1ccc(-c2cnc3[nH]cc(CC(=O)N4CCC(OC)CC4)c3c2)cc1,-2.0,35.5µM*
Cc1cccc(C)c1-c1nc(C(=O)NC2CC2)n2ccccc12,-22.6,100µM*
O=C(NCC1CC1)C1CCN(C(=O)c2ccc(-c3cccs3)cc2)CC1,-10.3,nt
Cc1ccc2nc(CN3CCCC(CO)(CC4CC4)C3)cn2c1 (configuration not stated),5.1,22.4µM*
O=[S+]([O-])(c1ccccc1)N1CCCN(c2ccc3nnc(-c4ccccc4)n3n2)CC1,-1.4,nt
COCCn1cnc2ccc(N3CCCC3)nc2c1=O,6.6,31.6µM*
O=C(OCc1nc2ccccc2o1)c1ccccc1,nt,i
CN1CCOc2c(C(=O)NCc3cccnc3)cc(-c3ccccc3)cc21,-14.0,28.2µM*
O=C(Nc1ccc2c(N3CCOCC3)ncnc2c1)c1cccc(Br)c1,28.9,?
CC1(C(=O)N2CCN(c3ccccn3)CC2)CCOCC1,-15.3,112µM*
CN(C)CCNC(=O)c1ccc(-c2nnc3ccc(NC(=O)C4CCC4)cn23)cc1,0.0,?
COc1ccc(Nc2nc(N)c(C(=O)c3ccc(C)cc3C)s2)cc1,nt,i
CC(O)CNS(=O)(=O)c1ccc(Cl)c(C(=O)O)c1 (configuration not stated),nt,i
CCOc1cc(C(=O)Nc2ccc(S(=O)(=O)Nc3nnc(CC)s3)cc2)cc(OCC)c1OCC,nt,i
O=C(NCc1cccc(C(F)(F)F)c1)C1CCCN(c2ccnc3ccnn23)C1 (configuration not stated),-4.7,nt
Cn1nc(C(=O)OCc2nc(-c3ccc(Cl)cc3)no2)c2ccccc21,nt,i
CC(=O)Nc1ccc(-c2csc(NC(=O)c3cc4cnn(C(C)C)c4nc3C)n2)cc1,nt,i
COc1nc2nc(CCc3ccccc3)n(C)c2cc1-c1ccnn1C,8.7,39.8µM*
COc1ccc(CN2CCNc3cnc(Nc4cccnc4)cc3C2)cc1O,-14.1,35.5µM*
O=C(NCc1nnc2ccc(-c3ccccc3)nn12)c1ccc(F)cc1Cl,-5.0,28.2µM*
O=C(NCc1cnccn1)c1nc(-c2ccccc2)cc2[nH]ccc12,-7.7,i
COc1ccc(C2Cn3cnc(-c4nc(-c5ccc(OC)c(OC)c5)no4)c3CO2)cc1 (configuration not stated),6.3,i
SMILES,IP6K1 inhibitor,KDM5B inh
COCCn1cnc2ccc(-c3ccccc3)nc2c1=O,-6.1,35.5µM*
COc1ccc(-c2nc(C(=O)N3CCN(c4ncccn4)CC3)n3ccccc23)cc1,11.9,31.6µM*
O=C(c1ccc2[nH]ccc2c1)N1CCN(Cc2ccccc2)CC1,nt,i
Cc1noc(-c2ccn3c(CNC(=O)c4ccc(F)c(Cl)c4)nnc3c2)n1,17.7,25.1µM*
COc1ccccc1N1CCN(C(=O)c2noc(-c3ccc(C)cc3)n2)CC1,-11.1,i
Cc1ccc(N2CC(NC(=O)c3ccc(Br)o3)CC2=O)cc1C (configuration not stated),-13.4,i
COc1cc(CNc2nc(-c3c(C)noc3C)cc3cc(CN(C)C)oc23)cc(OC)c1,-16.5,i
COCc1ccc2c(c1)c(OC(C)(C)C(=O)NCCN1CCOCC1)nn2CCC(C)C,-0.7,25.1µM*
CCOC(=O)C(c1ccccc1)C(C(=O)OCC)c1ccccc1 (configuration not stated),nt,i
O=C(NCc1ccc2c(c1)OCO2)C1CCCCN1Cc1ccc(-c2ccsc2)cc1 (configuration not stated),2.2,nt
COc1cc(F)ccc1-c1nccc2c(=O)cc(N(C)C3CCOCC3)oc12,-11.1,39.8µM*
COc1ccc(C2CCCN2C(=O)NCCn2ccnc2)cc1OC (configuration not stated),nt,i
CNc1ccc(-c2noc([C@@H]3CCCN3Cc3cccc(OC)c3)n2)cn1,0.8,?
COc1ccc(-c2noc([C@@H]3C[C@H](NS(=O)(=O)c4ccc5ccccc5c4)CN3C)n2)cc1,7.1,?
CCc1ccc(N2CC(c3noc(-c4cnccn4)n3)CC2=O)cc1 (configuration not stated),28.9,i
NC(=O)[C@H](CC1CCCCC1)NC(=O)[C@@H]1CN(S(=O)(=O)c2ccccc2)CCN1C(=O)c1cccs1,-2.9,i
Cc1cccc(-c2cccc(CN3CCC(NC(=O)c4ccccc4C)CC3)c2)c1,-8.2,nt
Cc1ccc(C(=O)NCc2nnc3ccc(-c4ccc(Cl)cc4)nn23)s1,8.7,15.8µM*
COc1ccc(-c2nc3cc(C)ccc3cc2CN2CCC[C@@H]2CO)cc1OC,17.3,?
CCOC(=O)c1cccc(NC(=O)N2CC[C@@H](CC(=O)NCCN(C)C)[C@@H](CC)C2)c1,3.8,i
CCCCNC(=O)c1cc(-c2ccc3c(c2)OCO3)on1,nt,i
O=C(O)/C=C/c1ccc(Oc2ccc(Cl)cc2)cc1,nt,i
Cc1nc(CN2CC3(CCN(C)C3)c3cc(C(=O)Nc4ccccc4)ccc32)cs1 (configuration not stated),2.7,i
CCOc1ccc(NC(=O)N2CCc3c(c4ccccc4n3C)C2)cc1,-4.2,25.1µM*
Oc1ccc(Cl)cc1Cc1cc(Cl)ccc1O,3.0,nt
SMILES,IP6K1 inhibitor,KDM5B inh
CN1CCCC2(C1)CN(C)c1ccc(C(=O)NCC3CCCCC3)cc12 (configuration not stated),-12.3,35.5µM*
CCCNC(=O)CN1CCN(Cc2cccc3cccnc23)CC1,nt,i
COCC(=O)N1CCN2C(=O)c3cc(-c4ccc5c(c4)OCO5)ccc3NC(=O)[C@H]2C1,-4.4,?
CCc1cccc(NC(=O)c2cc3n(n2)CC(c2ccc4c(c2)OCO4)OC3)c1 (configuration not stated),-2.4,?
COCCCNc1cc(Cl)nc2ccnn12,13.5,i
COCCn1c(C)nnc1-c1cc(Nc2ccccc2)ccn1,-9.4,i
O=C(NCCc1ccccc1)C1CCCCN1Cc1ccc(-c2ccsc2)cc1 (configuration not stated),7.5,nt
Cc1ccccc1NC(=O)c1nc(-c2ccccc2)oc1C,nt,i
O=C1CO[C@H]2CN(Cc3ccncc3)C[C@H]2N1Cc1ccc(F)cc1,-11.4,35.5µM*
COc1cccc(-c2nc3cnccn3c2NCCC(=O)Nc2cccc(Cl)c2)c1,2.0,28.2µM*

# Screens: PubChem, National Center for Advancing Translational Sciences (NCATS)
